Data from PubChem BioAssay (NCI).
The panel holds about 83,000 compounds, 20% with a hit somewhere; the sample as a whole holds those more often.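 In brief: 96-well plates, 48 h treatment, single concentration, percent growth endpoint.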 Activity calls are given as the source filed them. The calls were made as follows: active = growth percent below 10; inactive = the rest.

Test system: BT-549 breast
Assay: NCI-60 one-dose screen, 48 h (100 = growth as untreated, 0 = no growth, -100 = all killed)
Details: 10 µM unless noted

Compound | growth
O=C(Nc1ccccc1)Oc1cccc2cccnc12 | 102% (inactive)
O=c1[nH]c(-c2ccccn2)nc2sc3c(c12)CCCCCC3 | 62.2% (inactive)
CC(=O)N(CC(O)CO)c1c(I)c(C(=O)NCCO)c(I)c(C(=O)NCC(O)CO)c1I (stereo not drawn) | 94.3% (inactive)
COc1ccc(-c2nc3sc(C)nn3c2-c2nc3cc(C)c(C)cc3[nH]2)cc1 | 96.5% (inactive)
O=C(C[Si](CC(=O)c1cccc(C(F)(F)F)c1)CC(=O)c1cccc(C(F)(F)F)c1)c1cccc(C(F)(F)F)c1 | 87.2% (inactive)
Cc1ccc(C2SCC(=O)N2NC(=O)c2[nH]c3ccc(F)cc3c2-c2ccccc2)cc1 (stereo not drawn) | 93.2% (inactive)
CCCCCCCCCCCCSC1=CC(=O)C=CC1=O | 16.5% (inactive)
O=C1/C(=C/c2ccc(Oc3ccccc3)cc2)N=C(c2ccccc2)N1CCc1cccs1 | 74.9% (inactive)
COc1ccc(Nc2[nH]n(C3=Nc4ccccc4Sc4ccccc43)c(=O)c2C#N)cc1 | 52.8% (inactive)
FC(F)(F)c1cc(CNc2ncc(Br)c(Cl)n2)cc(C(F)(F)F)c1 | 83.7% (inactive)
CCCCc1ccc(C(O)(CCN2CC3CCC(CC3)C2)c2ccccc2)cc1 (stereo not drawn) | 90.2% (inactive)
CC(C)NCC(O)COc1ccc(CCOCC2CC2)cc1 (stereo not drawn) | 116% (inactive)
Oc1cccc(Nc2nc(-c3ccccn3)cs2)c1 | 95.1% (inactive)
O=C(O)CCN1CCN(c2cccc(Cl)c2)CC1 | 104% (inactive)
CCCCC(CCCC)(S(=O)(=O)CC)S(=O)(=O)CC | 96.6% (inactive)
COc1ccc(/C=C2\CN(Cc3cn(CCCNc4ccnc5cc(Cl)ccc45)nn3)C/C(=C\c3ccc(OC)cc3)C2=O)cc1 | 44.3% (inactive)
Cn1c2c(cc(S(=O)(=O)c3ccccc3)c1=O)CCc1c-2cnn1-c1cccc(Cl)c1 | 92.4% (inactive)
CCOc1ccc(-c2cnnn2-c2nonc2-n2cccc2)cc1 | 41.1% (inactive)

Compound | growth
COc1ccc(-c2csc3c2-n2cccc2C3=O)cc1O | -26.2% (active)
O=C1OCC2=C1C(c1ccc3c(c1)OCO3)CC(=O)N2c1cccc(Cl)c1 (stereo not drawn) | 126% (inactive)
COc1cc2nc(N3CCC[C@H](NC4=CC(=O)c5ccccc5C4=O)C3)nc(N)c2cc1OC | 105% (inactive)
CC1SC(c2ccc(Cl)cc2)N(CCc2cccs2)C1=O (stereo not drawn) | -39.3% (active)
C[C@@H](Oc1cc(-c2cnn(C3CC4(CNC4)C3)c2)cnc1N)c1c(Cl)ccc(F)c1Cl | 80.3% (inactive)
Cc1nn(-c2ccccc2)c2nc3nc4c(c(N)c3c(-c3ccc(Cl)cc3)c12)CCC4 | 114% (inactive)
COc1ncnc2c1ncn2C/C(Br)=C(\Br)CCl | 70.2% (inactive)
CCOC(=O)C(CC(c1ccccc1)N1CCCCC1)[N+](=O)[O-] (stereo not drawn) | 94.8% (inactive)
O=c1nc(NO)[nH]c(=O)n1Cc1ccc(F)cc1 | 102% (inactive)
CCN(CC)CCCNc1ccc(C)c2sc3ccccc3c(=O)c12 | 76.5% (inactive)
Cn1cc(C(=O)NCCC(=N)N)cc1NC(=O)CN=C(N)N | 99.9% (inactive)
Cc1cc(=O)c2c(C)ccc(C)c2[nH]1 | 123% (inactive)
COc1ccc(OC2=C(C#N)C(=N)N3c4ccccc4Sc4ccccc4C3N2)cc1 (stereo not drawn) | 96.9% (inactive)
O=c1onc(-c2ccccc2)c2ccccc12 | 118% (inactive)
O=C1C(Cl)=C(NCCCN2CCOCC2)C(=O)c2ccccc21 | 97.2% (inactive)
CCCCc1ccc(NC(=O)C(F)(F)F)cc1 | 87.7% (inactive)
O=C1CC(c2ccsc2)c2snc(-c3ccc(Cl)cc3)c2N1 (stereo not drawn) | 32.8% (inactive)
COc1ccc2nc(-n3nc(C)cc3C)c(-n3nc(C)cc3C)nc2c1 | 104% (inactive)

Test system: MDA-MB-435 melanoma
Assay: as above
Details: 10 µM unless noted

Compound | growth
O=C(Nc1ccccc1)Oc1cccc2cccnc12 | 97% (inactive)
O=c1[nH]c(-c2ccccn2)nc2sc3c(c12)CCCCCC3 | 46.4% (inactive)
CC(=O)N(CC(O)CO)c1c(I)c(C(=O)NCCO)c(I)c(C(=O)NCC(O)CO)c1I (stereo not drawn) | 105% (inactive)
COc1ccc(-c2nc3sc(C)nn3c2-c2nc3cc(C)c(C)cc3[nH]2)cc1 | 95.6% (inactive)
O=C(C[Si](CC(=O)c1cccc(C(F)(F)F)c1)CC(=O)c1cccc(C(F)(F)F)c1)c1cccc(C(F)(F)F)c1 | 26% (inactive)
Cc1ccc(C2SCC(=O)N2NC(=O)c2[nH]c3ccc(F)cc3c2-c2ccccc2)cc1 (stereo not drawn) | 96.3% (inactive)
CCCCCCCCCCCCSC1=CC(=O)C=CC1=O | 102% (inactive)
O=C1/C(=C/c2ccc(Oc3ccccc3)cc2)N=C(c2ccccc2)N1CCc1cccs1 | 89.7% (inactive)
COc1cc(CNCCCN2C(=O)c3ccc4c5c(ccc(c35)C2=O)C(=O)N(CCCNCc2cc(OC)c(OC)c(OC)c2)C4=O)cc(OC)c1OC | -71.5% (active)
CCCCc1ccc(C(O)(CCN2CC3CCC(CC3)C2)c2ccccc2)cc1 (stereo not drawn) | 98.2% (inactive)
CC(C)NCC(O)COc1ccc(CCOCC2CC2)cc1 (stereo not drawn) | 103% (inactive)
O=C(O)CCN1CCN(c2cccc(Cl)c2)CC1 | 93.1% (inactive)
CCCCC(CCCC)(S(=O)(=O)CC)S(=O)(=O)CC | 97.4% (inactive)
COc1ccc(/C=C2\CN(Cc3cn(CCCNc4ccnc5cc(Cl)ccc45)nn3)C/C(=C\c3ccc(OC)cc3)C2=O)cc1 | 60.2% (inactive)
Cn1c2c(cc(S(=O)(=O)c3ccccc3)c1=O)CCc1c-2cnn1-c1cccc(Cl)c1 | 87.9% (inactive)
CCOc1ccc(-c2cnnn2-c2nonc2-n2cccc2)cc1 | -31.2% (active)

Compound | growth
COc1ccc(-c2csc3c2-n2cccc2C3=O)cc1O | -57.1% (active)
O=C1OCC2=C1C(c1ccc3c(c1)OCO3)CC(=O)N2c1cccc(Cl)c1 (stereo not drawn) | 100% (inactive)
COc1cc2nc(N3CCC[C@H](NC4=CC(=O)c5ccccc5C4=O)C3)nc(N)c2cc1OC | -96.1% (active)
C[C@@H](Oc1cc(-c2cnn(C3CC4(CNC4)C3)c2)cnc1N)c1c(Cl)ccc(F)c1Cl | 41% (inactive)
Cc1nn(-c2ccccc2)c2nc3nc4c(c(N)c3c(-c3ccc(Cl)cc3)c12)CCC4 | 95.1% (inactive)
COc1ncnc2c1ncn2C/C(Br)=C(\Br)CCl | 3.99% (active)
CCOC(=O)C(CC(c1ccccc1)N1CCCCC1)[N+](=O)[O-] (stereo not drawn) | 93.7% (inactive)
O=c1nc(NO)[nH]c(=O)n1Cc1ccc(F)cc1 | 103% (inactive)
CCN(CC)CCCNc1ccc(C)c2sc3ccccc3c(=O)c12 | -85.7% (active)
Cn1cc(C(=O)NCCC(=N)N)cc1NC(=O)CN=C(N)N | 111% (inactive)
Cc1cc(=O)c2c(C)ccc(C)c2[nH]1 | 104% (inactive)
O=c1onc(-c2ccccc2)c2ccccc12 | 105% (inactive)
O=C1C(Cl)=C(NCCCN2CCOCC2)C(=O)c2ccccc21 | 63.9% (inactive)
CCCCc1ccc(NC(=O)C(F)(F)F)cc1 | 102% (inactive)
O=C1CC(c2ccsc2)c2snc(-c3ccc(Cl)cc3)c2N1 (stereo not drawn) | -20.9% (active)
COc1ccc2nc(-n3nc(C)cc3C)c(-n3nc(C)cc3C)nc2c1 | 102% (inactive)
